Experimental findings from the supplement of paper PMC6555819 are described below.

Common to all, as to assay: PBM binding z-score (relative to random genomic background probes); higher = stronger binding; sequences stand for … in GC…GCGATTGACAGCGTAGAATGAAGG
For assay [1], the system named is FXR:RXRa (NR concentration 270 nM, RXRa partner concentration 90 nM). In short, it runs like this: (§1)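 Each nuclear receptor dimer, without ligand, was incubated for 1 h on custom Agilent 4×180K protein-binding microarrays. Binding was detected with antibodies against each partner (one per run), and scanned fluorescence was regression-normalized. The binding z-scores are referenced to random human genomic background probes.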

Assay [2] concerns LXRa:RXRa (NR concentration 270 nM, RXRa partner concentration 90 nM). In a few lines: as §1
Assay [3] relates to LXRa homodimer (NR concentration 270 nM). In short, it runs like this: as §1
Assay [4] relates to LXRb:RXRa (NR concentration 270 nM, RXRa partner concentration 90 nM). In short, it runs like this:
as §1

Assay [5] deals with LXRb homodimer (NR concentration 270 nM). In short, it runs like this: as §1
In assay [6] the test system is PPARa:RXRa (NR concentration 270 nM, RXRa partner concentration 90 nM). In a few lines: as §1
Assay [7] relates to PPARg:RXRa (NR concentration 180 nM, RXRa partner concentration 90 nM). In short, it runs like this: as §1
Assay [8] has as its system PPARg:RXRa 270nM:90nM, anti-RXR (NR concentration 270 nM, RXRa partner concentration 90 nM). In short, it runs like this: as §1
Assay [9] relates to PPARg:RXRa 30nM:10nM, anti-RXR (NR concentration 30 nM, RXRa partner concentration 10 nM). In short, it runs like this:
as §1

In assay [10] the test system is PPARg:RXRa 90nM:30nM, anti-RXR (NR concentration 90 nM, RXRa partner concentration 30 nM). In a few lines:
as §1

The test system of assay [11] is PPARg:RXRa DBDmut IVT, anti-RXR (DBD mutation: RXRa K156A/R161A, NR concentration 270 nM, RXRa partner concentration 90 nM). In short, it runs like this: as §1
For assay [12], the system named is PPARg:RXRa IVT, anti-PPARg (NR concentration 270 nM, RXRa partner concentration 90 nM). In a few lines:
as §1

Assay [13] concerns PPARg DBDmut:RXRa IVT, anti-PPARg (DBD mutation: PPARg1 K132A/R137A, NR concentration 270 nM, RXRa partner concentration 90 nM). In short, it runs like this: as §1
Assay [14] has as its system PPARg DBDmut IVT, anti-PPARg (DBD mutation: PPARg1 K132A/R137A, NR concentration 270 nM). In a few lines: as §1
The subject of assay [15] is PPARg homodimer (NR concentration 180 nM). In a few lines:
as §1

Assay [16] has as its system PXR:RXRa (NR concentration 270 nM, RXRa partner concentration 90 nM). In a few lines: as §1
The test system of assay [17] is PXR homodimer (NR concentration 270 nM). In a few lines:
as §1

Assay [18] relates to RARa:RXR (NR concentration 270 nM, RXRa partner concentration 90 nM). In short, it runs like this: as §1
The test system of assay [19] is RARa homodimer (NR concentration 270 nM). In short, it runs like this: as §1
The subject of assay [20] is RARb:RXRa (NR concentration 270 nM, RXRa partner concentration 90 nM). In a few lines: as §1

CCGACTGGGGCATAAGGTTACCGTAAGCCAGCCC: the PBM binding z-score in assay [1] is 0.834; in assay [2], 0.933; in assay [3], -0.596; in [4], 0.83; in [5], -1.46; in [6] it was 2.03. Further, the PBM binding z-score was found to be 2.33 in [7]; 3.5 in assay [8]; 1.26 in [9]; 3.13 in assay [10]; 3.14 in [11]; 3.4 in assay [12]. Besides, the PBM binding z-score was -0.802 in assay [13]; -1.39 in assay [14]; 0.271 in assay [15]; 0.55 in [16]; -0.911 in assay [17]; 1.66 in [18]. The PBM binding z-score in [19] is -0.61; in assay [20], 1.98.

With ATTACAGGGTCATCGTAGGCCAGAGTACGCACAG, the PBM binding z-score in assay [1] turned out to be 7.11; in assay [2], 6.64; in assay [3], 1.78; in [4], 4.65; in [5], 2.02; in [6], 6.2. The PBM binding z-score in [7] was found to be 7.1; in assay [8], 6.16; in assay [9], 2.72; in assay [10], 5.18; in assay [11], 2.45; in assay [12], 4.43. Besides, the PBM binding z-score turned out to be 2.06 in assay [13]; 2.49 in assay [14]; 4.05 in assay [15]; 5.5 in assay [16]; 1.66 in assay [17]; 5.52 in assay [18]. For the same sequence, the PBM binding z-score stood at 1.45 in [19] and 4.45 in assay [20].

In the case of ATATATAGGTTAAGGGTCATTCAGGTTGGTTCGC, the PBM binding z-score in assay [1] was found to be 5.73; in assay [2] it was 5.29; in assay [3], 4.07; in assay [4], 4.88; in assay [5], 1.86; in assay [6], 6.8. The PBM binding z-score in assay [7] was found to be 11.9; in assay [8], 9.9; in assay [9], 10.7; in [10], 11.7; in [11] it was 7.29; in assay [12], 7.49. Besides, the PBM binding z-score in assay [13] was determined as 2.46; in assay [14], 2.9; in assay [15], 4.36; in [16], 5.67; in [17] it was 3.53; in assay [18], 6.57. Also, the PBM binding z-score in assay [19] was determined as 3.52; in assay [20], 3.92.

For GCTTACGGGTCGAAGGTTATAGCATGAATAGAAT, the PBM binding z-score is 2.01 in [1]; 2 in assay [2]; -0.187 in [3]; 2.51 in assay [4]; -0.371 in assay [5]; 4.36 in assay [6]. In addition, the PBM binding z-score in assay [7] is 6.66; in assay [8], 6.7; in assay [9], 4.94; in assay [10] it was 6.88; in assay [11] it was 0.529; in [12], 2.66. Moreover, the PBM binding z-score was 0.973 in assay [13]; 0.687 in assay [14]; 1.39 in assay [15]; 2.65 in [16]; -0.142 in assay [17]; 3.79 in assay [18]. The PBM binding z-score was -0.0107 in assay [19] and 1.49 in [20].

For TCGTGTAGGTTAGGGGCATTCAGAATGGCGTCGA, the PBM binding z-score stood at 1.04 in assay [1]; 0.994 in assay [2]; 0.245 in assay [3]; 1.63 in assay [4]; 0.909 in assay [5]; 1.6 in assay [6]. The PBM binding z-score in [7] was found to be 0.371; in assay [8], 1.78; in assay [9], 2.01; in assay [10] it was 2.06; in [11], 1.79; in assay [12] it was 1.06. Besides, the PBM binding z-score turned out to be 0.425 in assay [13]; 0.917 in assay [14]; 1.52 in assay [15]; 0.802 in assay [16]; 0.406 in assay [17]; 1.03 in [18]. In addition, the PBM binding z-score in assay [19] is 0.812; in [20] it was 1.47.

In the case of CCTCGGAGGACAACAGGAGGTCCGAGCTGCCAGA, the PBM binding z-score in assay [1] was -0.13; in [2] it was -0.509; in assay [3] it was -0.575; in assay [4] it was -1.1; in assay [5] it was -0.867; in [6] it was -0.795. Besides, the PBM binding z-score is -0.182 in assay [7]; -0.921 in [8]; -0.862 in [9]; -0.99 in assay [10]; -0.427 in [11]; -0.95 in [12]. The PBM binding z-score in [13] is -1.85; in assay [14], -2.01; in assay [15], -0.576; in assay [16] it was -0.914; in [17], -0.768; in assay [18] it was -0.793. Besides, the values for the PBM binding z-score in [19] and in [20] were -0.318 and 1.1, respectively.

Consider CAGTCTAGGTCAGGGCCAGTATAGGAGGAACGTT, for which the PBM binding z-score in [1] is 1.52; in assay [2], 1.1; in assay [3], -0.0547; in [4] it was 0.856; in assay [5], -0.215; in [6], 2.68. Further, the PBM binding z-score stood at 2.64 in assay [7]; 2.85 in assay [8]; 1 in assay [9]; 1.96 in assay [10]; 5.44 in [11]; 4.91 in assay [12]. Also, the PBM binding z-score in [13] is 0.454; in assay [14] it was -0.134; in assay [15] it was 1.53; in assay [16], 0.376; in assay [17] it was 0.305; in [18] it was 1.2. The PBM binding z-score amounted to 0.439 in [19] and 3.48 in assay [20].
